Experimental findings from PubChem BioAssay AID651845 (Broad Institute, 2012) are described below.

The nature of this assay: Trypanosoma cruzi replication inhibitors in host cells – cell-based, plate reader, dry powder samples, dose response (AID 651845). Conditions: T. cruzi beta-gal in NIH3T3, GalScreen luminescence, 90 h; series mostly up to 16 µM.

Structures are written as SMILES. Entries with a potency or affinity are not part of this list. Results filed as inconclusive are left out. Active and inactive are the calls of the source.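 How the source made its calls: active means every replicate test called active, with signal dropping and a potency found within twice the top tested dose; inconclusive means replicate test calls disagree with each other; inactive means all replicate tests inactive, including signal rising.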

Consider `CNC[C@@H]1Oc2c(NC(=O)c3ccncc3)cccc2C(=O)N(C(C)C)C[C@H]1C`, for which the molecule was called inactive. For `CC(C)N1C[C@H](C)[C@@H](CN(C)C(=O)OC(C)(C)C)Oc2c(C(=O)O)cccc2C1=O`, the result was inactive.
